The target of the assay is Caspase-8 (Homo sapiens) (UniProt Q14790). Kind of assay: caspase-8 inhibition counter-screen, dose response, selectivity assay for caspase-6 inhibitor project, biochemical, Z-IETD-R110 fluorescence, cherry-picked samples (AID 743294).

Molecules are shown by their SMILES. Results with a measured potency or affinity are listed apart. Calls of active or inactive are those of the source.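 Rule for the calls: active = compounds lowering fluorescence whose fitted half-maximal dose is at most twice the top valid dose; inconclusive = flat fit between -70% and -30%, or poor curve fit; inactive = the rest.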

Sequence of Caspase-8 (Homo sapiens) (Q14790 whole entry, looked up): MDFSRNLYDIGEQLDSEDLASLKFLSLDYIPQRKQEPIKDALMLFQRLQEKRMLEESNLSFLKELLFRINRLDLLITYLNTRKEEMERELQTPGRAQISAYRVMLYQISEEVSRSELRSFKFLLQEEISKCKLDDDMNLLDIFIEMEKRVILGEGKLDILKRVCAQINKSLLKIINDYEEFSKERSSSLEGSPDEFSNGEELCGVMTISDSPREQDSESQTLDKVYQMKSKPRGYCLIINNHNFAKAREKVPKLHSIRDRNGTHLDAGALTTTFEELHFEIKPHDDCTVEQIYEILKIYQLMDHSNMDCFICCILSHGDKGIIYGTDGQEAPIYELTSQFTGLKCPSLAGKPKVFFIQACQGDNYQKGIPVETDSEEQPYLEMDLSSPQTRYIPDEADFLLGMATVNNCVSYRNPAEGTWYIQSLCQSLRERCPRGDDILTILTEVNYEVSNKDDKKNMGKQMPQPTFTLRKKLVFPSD

`CN1CCc2cc3c(c4c2C1Cc1ccccc1-4)OCO3` (configuration not stated): the outcome was inactive.

Consider `CC(Cc1ccc(O)cc1)NCC(O)c1ccc(O)c(O)c1` (configuration not stated), for which the result was inactive.

The values are drawn from PubChem BioAssay AID743294 (Broad Institute, 2014).
